# The panel holds about 83,000 compounds, 20% with a hit somewhere; the sample as a whole holds those more often.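 Single-concentration screen, 48 h exposure, 96-well plates. Endpoint: percent growth. Below 10 = active.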 The source made the active and inactive calls.
# Tested on: SK-MEL-5 melanoma
# Assay: NCI-60 one-dose screen, 48 h (100 = growth as untreated, 0 = no growth, -100 = all killed)
# Settings: 10 µM unless noted
# Description: Growth inhibition of the SK-MEL-5 human tumor cell line is measured as a screen for anti-cancer activity. Cells are grown in 96 well plates and exposed to the test compound for 48 hours. Compounds are tested at a single concentration, which is 10^-5 M for most compounds. The reported endpoint is percent growth (GI% or GIPRCNT), where numbers from 0 - 100% represent growth inhibition, and numbers from -100% - 0 represent cell death. For example, a value of 40 represents 60% growth inhibition. A value of 0 means no net growth occurred over the course of the experiment. A value of -40 indicates 40% of cells at the beginning of the experiment died by the end of the experiment. A value of -100 means all cells are dead at the end of the experiment.
# NCI-60 Human Tumor Cell Lines Screen was performed using the standard one-dose NCI protocol, which is described in more detail at https://dtp.cancer.gov/discovery_development/nci-60/default.htm.
# Compounds with GIPRCNT values below 10 were considered active. Activity score was based on GIPRCNT using the following formula: […]
# Score is 0 for GIPRCNT values of 100 or above, 50 for GIPRCNT values of 0, and 100 for GIPRCNT values of -100.
row,SMILES,growth
1,NC(=NCCCOc1ccc(F)cc1)Nc1ccc(I)cc1,38.2% (inactive)
2,COc1cc2oc(-c3cccc(C(=O)Nc4ccccc4)c3)cc(=O)c2c(O)c1OC,71.7% (inactive)
3,Cc1cc2nc3c4ccc(Br)cc4n(CCN(C)C)c3nc2cc1C,4.17% (active)
4,C=C1C(=O)O[C@H]2[C@H]1CC/C(COC(=O)NCC(C)c1ccc(CC(C)C)cc1)=C\CC[C@@]1(C)O[C@@H]21 (stereo not given in full),17.1% (inactive)
5,O=C1Nc2cc(Cl)ccc2/C1=C\c1c(-c2ccc(F)cc2)nc2ccccn12,-10.9% (active)
6,NS(=O)(=O)c1ccc(CCN2C(=O)C=CC2=O)cc1,104% (inactive)
7,C[C@H]1[C@H](C)CC[C@]2(C(=O)Nc3ccc4ncccc4c3)CC[C@]3(C)C(=CC[C@@H]4[C@@]5(C)CCCNC(C)(C)[C@@H]5CC[C@]43C)[C@H]12,-18.8% (active)
8,c1ccc2cc(Cn3c(-c4cccc5ccccc45)[n+](Cc4ccc5ccccc5c4)c4c5ccccc5c5ccccc5c43)ccc2c1,-98.1% (active)
9,CCNc1nc2ccc(Nc3ccnc4cc(Cl)ccc34)cc2[nH]1,82.6% (inactive)
10,O=C(C[n+]1cccc2ccccc21)c1ccc(O)c(O)c1,82.7% (inactive)
11,CCNC(=O)Oc1ccc(/C(=C(\C)c2ccccc2)c2ccc(OCCN3CCCCC3)cc2)cc1,62.5% (inactive)
12,COc1ccc(-c2nc(S(=O)(=O)c3ccccc3)c(S(=O)CC(=O)N3CCC(C)CC3)o2)cc1 (stereo not given),72.8% (inactive)
13,Cc1cccc(C)c1N=c1oc2ccc(Cl)cc2nc1-c1ccccc1O,91.3% (inactive)
14,c1ccc2c(-c3nccs3)c[nH]c2c1,95.3% (inactive)
15,COC(=O)/C=C1\S/C(=N\NC(=O)c2cc3ccc2/C=C\c2ccc(cc2)/C=C\3)N(c2ccccc2)C1=O,69.3% (inactive)
16,CCOC(=O)/C(C#N)=C1/NNC(=Nc2cccnc2)S1,98.6% (inactive)
17,COc1cc(C(=O)Nc2cc3c(cc2Oc2cc(C)cc(C)c2)C(=O)N(C)[C@@H](CC(=O)N(C)O)C(=O)N3)c(Br)c(OC)c1OC,-71.7% (active)
18,C=CCN1C(=O)/C(=C/C(=O)OC)S/C1=N\NC(=O)c1cc2ccc1/C=C\c1ccc(cc1)/C=C\2,92.5% (inactive)
19,C/C(=N\Nc1cc(C)nc2ccc(Br)cc12)c1ccc([N+](=O)[O-])cc1,92.3% (inactive)
20,O=C(Nc1ccc(F)cc1)Nc1ccc(NC(=O)c2cc(Cl)nc3ccccc23)cc1,70.1% (inactive)

row,SMILES,growth
1,COc1ccc(C(C)=O)c(OC)c1,107% (inactive)
2,N#Cc1c(-c2cccc([N+](=O)[O-])c2)nc(SCC(=O)c2ccc(Cl)cc2)[nH]c1=O,106% (inactive)
3,NS(=O)(=O)c1ccc(CCN2C(=O)c3cc(Cl)c(Cl)cc3C2=O)cc1,105% (inactive)
4,CCCCCCNC(=O)Oc1ccc(/C(=C(\C)c2ccccc2)c2ccc(OCCN3CCCCC3)cc2)cc1,71.2% (inactive)
5,CC(=O)N1N=C(c2ccc(-n3ccc(C(F)(F)F)n3)c(F)c2)CC1c1ccc[nH]1 (stereo not given),97.7% (inactive)
6,O=C(N/N=C/c1ccc(Oc2ccccc2)cc1)c1cnn2c1NC(c1ccccc1)C2 (stereo not given),41.5% (inactive)
7,C=C1C(=O)O[C@H]2[C@H]1CC/C(CNC(=O)/C=C/c1ccccc1)=C\CC[C@@]1(C)O[C@@H]21,40.6% (inactive)
8,Cc1c2cc[nH]c(=O)c2c(C)c2c1[nH]c1cc(OCCN3CCN(C)CC3)ccc12,11.9% (inactive)
9,CCCCCN1C=C/C(=C\C(=O)N(C)c2ccc(Oc3ccccc3)cc2)c2ccccc21,62.6% (inactive)
10,CN(C)CCC(=O)c1ccc([N+](=O)[O-])cc1,99% (inactive)
11,COc1ccc(-c2cnc3c(-c4cccc5cnccc45)cnn3c2)cc1,56.5% (inactive)
12,CSc1nc2sc3cccc(Cl)c3n2c(=N)c1C#N,95.4% (inactive)
13,CCN1CCN(CCNc2nccc(-c3c(-c4cccc(OC)c4)nc4occn34)n2)S1(=O)=O,60.5% (inactive)
14,Cc1cc(C)c(S(=O)(=O)Oc2ccccc2[N+](=O)[O-])c(C)c1,6.18% (active)
15,COc1cc(NC(C)CCCNC(=O)CCC(=O)NCCCNCCCCCCCCCCNCCCNC(=O)CCC(=O)NCCCC(C)Nc2cc(OC)cc3cccnc23)c2ncccc2c1 (stereo not given),91% [8 µM] (inactive)
16,COc1cc2nc(-c3ccc(C(F)(F)F)cc3)cc(OCCCN3CCOCC3)c2cc1OC,-33.1% (active)
17,COc1ccc2nc(-c3ccc(-c4noc(-c5cc(OC)c(OC)c(OC)c5)n4)cc3)[nH]c2c1,45% (inactive)
18,C=C(C)[C@@H]1CC[C@]2(C(=O)N3CCN(C)CC3)CC[C@]3(C)[C@H](CC[C@@H]4[C@@]5(C)CC[C@H](OCCC#N)C(C)(C)[C@@H]5CC[C@]43C)[C@@H]12,94.8% (inactive)
19,COc1ccc(/C=C/c2nc(Nc3ccc(S(=O)(=O)Nc4nc(C)cc(C)n4)cc3)c3ccccc3n2)cc1,61.1% (inactive)
20,O=C1c2ccccc2C(=O)c2c([N+](=O)[O-])ccc(Cl)c21,97.9% (inactive)
